Shown are actives, neighbours in structure and some others; about 1.3% of the full set was active somewhere.
IL-2 act – activators of IL-2. IL-2 activation reporter assay, cell-based qHTS; stimulated with anti-CD3/CD4/CD28 beads; in transgenic mouse T cells. activation, % (series mostly up to about 46 µM). hit rate 0.065% among 360,000; in the data active = activation above about 50%; inconclusive = mostly about 30% to 49%; also: 0% is about no effect
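Unstimulated transgenic mouse T cells; 60-min compound exposure; bead-based TCR/CD4/CD28 stimulation; 18 h culture, 37 degrees C; dual fluorescence (EGFP, DsRed) plate cytometry.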
BRCA1 expr act – increases BRCA1 expression; MCF7-BRCA1-FFLuc reporter, luminescence, 48 h; response scale: scaled: vehicle 0%, 10 µM genistein 100%; Potency, µM (doses to about 46.1 µM), inactives show at the top dose activation, usual class: activators; hit rate 1.1% among 380,000; also: potency is read from the fitted curve at half-maximal effect; nearly all actives have a fitted effect of over 80% in size
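MCF7-BRCA1-FFLuc cells, 2000/well in phenol-red-free MEM, attached 2 h then treated 48 h at 37 C. Luciferase luminescence read 15 min after reagent; normalized to genistein maximum activation (10microM) and DMSO, concentration-response fitted.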
TCR act – T cell receptor activation; Potency, µM (series often up to 9.22 µM), for inactives: at the top dose activation of IL-2 secretion, actives largely listed as activators; primary human leukocytes, anti-CD3, IL-2 HTRF, 48 h; AID 504894; 330,000 tested, under 10 active; also: % of control where 0% means no effect
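Human primary leukocytes + a-CD3 beads + cpd, 48 hr; IL-2 in supernatant by HTRF (ex 320nm / em 665nm). No co-stimulatory signal supplied.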
Mito fusion yeast – inhibitors of mitochondrial division or activators of mitochondrial fusion | S. cerevisiae fusion-defective mutant growth rescue, CellTiterGlo 48 h | Potency, µM (titrated, usually from 46.1 µM), for inactives: top-dose growth rescue (activation), most hits filed as activators | hit rate 0.23% among 320,000; also: potency is read from the fitted curve at half-maximal effect; % of control where 0% means no effect; nearly all actives have a fitted effect of over 45% in size
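Read-out: ATP-based luminescence (CellTiterGlo, 10 min ambient) reporting growth of fusion-defective ts yeast after 48 hours at 37C on glycerol/ethanol YPEG medium in the presence of compound.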
BCR signal inh – inhibitors of chronic active B-cell receptor signaling. ABC-DLBCL IkBa-CBG/CBR reporter, luminescence ratio, 4 h. Potency, µM (titrated, usually from 46.1 µM), inactives show top-dose activity change, negative = inhibition, most hits filed as inhibitors. hit rate 0.05% among 340,000; active = well fitted inhibition curve with a large enough effect in the signal ratio, with a control signal flat, not every such curve was filed as active; inconclusive = small, poorly fitted or top-dose-only effect, or effect the other way, or a change in a side signal; the % refers to the signal ratio;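 also: potency is read from the fitted curve at half-maximal effect; plate controls were basal doxycycline-induced cells for no effect and cells given 10 µM MG132 for full effect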
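TMD8 human ABC-DLBCL cells with doxycycline-inducible IκBα–green luciferase fusion and unfused red luciferase, in 0.5% FBS medium; compounds up to 46 uM, 4 h at 37C. Green/red luminescence ratio, filter-overlap corrected, fitted to concentration-response curves.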
PTHR1 agonist – activates the human parathyroid hormone receptor PTHR1; Q03431; HEK293 GP2 PTHR1 cells, GloSensor cAMP luminescence, 1 h; Potency, µM (titrated, usually from 115 µM), without a hit: at the top dose activation, most hits filed as activators; hit rate 0.075% among 410,000; also: potency is read from the fitted curve at half-maximal effect; nearly all actives have a fitted effect of over 55% in size
Target sequence (Q03431 whole entry, looked up): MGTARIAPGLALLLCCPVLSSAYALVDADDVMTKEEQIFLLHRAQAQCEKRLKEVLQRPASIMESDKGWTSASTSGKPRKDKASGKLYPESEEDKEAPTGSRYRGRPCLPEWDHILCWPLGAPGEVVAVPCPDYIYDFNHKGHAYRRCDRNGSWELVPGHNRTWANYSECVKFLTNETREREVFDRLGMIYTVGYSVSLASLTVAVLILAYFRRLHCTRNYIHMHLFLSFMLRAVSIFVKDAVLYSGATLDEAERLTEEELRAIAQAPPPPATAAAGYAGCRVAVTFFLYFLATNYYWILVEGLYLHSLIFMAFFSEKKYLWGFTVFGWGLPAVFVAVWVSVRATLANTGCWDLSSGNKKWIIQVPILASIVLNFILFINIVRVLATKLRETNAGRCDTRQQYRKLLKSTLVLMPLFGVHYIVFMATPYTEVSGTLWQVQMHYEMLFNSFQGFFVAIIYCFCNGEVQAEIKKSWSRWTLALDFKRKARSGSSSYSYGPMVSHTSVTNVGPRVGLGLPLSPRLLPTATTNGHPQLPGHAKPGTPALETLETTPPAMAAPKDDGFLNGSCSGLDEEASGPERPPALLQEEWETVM
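HEK-293-derived GP2 cells expressing PTHR1 and a GloSensor cAMP reporter, 3,000/well, plated overnight, given luciferin plus IBMX (each 0.5 mM as added) for 1 h at 37 °C, then compound for 1 h at 37 °C. Luminescence was read after 15 min at room temperature.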
* hit, by the source's call; i = inactive; ? = inconclusive; nt = not tested or not shown; [ ] = remark or other dose. Unless noted, calls follow the shape of the dose curve; as a rule, active = well fitted curve in the direction sought with a large enough effect; inconclusive = small, poorly fitted or top-dose-only effect, or another doubt; inactive = no such curve, though single readings can be large; an effect the other way counts as inactive or inconclusive.

SMILES	IL-2 act	BRCA1 expr act	TCR act	Mito fusion yeast	BCR signal inh	PTHR1 agonist
CC(=O)Nc1ccc(/C=C/c2ccnc3ccccc23)cc1	nt	18%	nt	nt	nt	nt
O=C(COc1ccccc1Cl)Nc1ccc(Cl)cn1	4	10µM*	nt	4%	?	-6%
CN(C)c1nc2ccc(OCCN3CCCCC3)cc2s1	0	11µM*	2%	0%	-4%	-6%[57.5 µM]
Clc1ccccc1CSc1cc2c(nn1)-c1ccccc1CC2	-1	4µM*	2%	4%	?	-9%
Cc1nnsc1C(=O)N/N=C/c1ccc(OC(F)(F)F)cc1	-1	4%	-2%	0%	8%	-15%
O=C(CCCc1ccccc1)c1ccc2c(c1)OCCO2	1	-78%	-1%[46.1 µM]	2%	?	-13%[57.5 µM]
O=C(O)c1ccnc2c(O)cccc12	nt	nt	nt	2%	-13%	nt
Cc1csc(SCC(=O)Nc2ccccc2)n1	0	-1%	0%	-4%	?	-13%
Cc1cccc2c(N=Nc3ccccc3)c(O)[nH]c12	257*	3%	-2%	6%	10%	-25%
Cc1ccc(NC(=O)C(=O)NCc2ccco2)cc1	nt	nt	nt	nt	nt	-47%
CCC(C)c1c(NS(=O)(=O)c2ccc(C)cc2)o[nH]c1=O (stereo not drawn)	0	-5%	5%	nt	nt	i
O=C(COc1ccccc1C(=O)Nc1ccccc1F)Nc1ccc(Br)cc1	nt	-21%	nt	nt	nt	nt
COc1n[nH]c(C(=O)Nc2cc(F)ccc2C)c1[N+](=O)[O-]	-3	-3%	-3%[46.1 µM]	7.1µM*	0%	i
COc1cccc(-c2nnc(NC(=O)c3ccc(Cl)s3)o2)c1	-3	-16%	-2%	3.5µM*	?	i
O=c1c2ccccc2oc2cc(NCCCN3CCOCC3)ccc12	0	5.6µM*	-2%	-28%	10%	-80%
Cc1cc(OCc2cc(C(=O)N(C)CCc3cnn(C)c3)no2)cc(C)c1Cl	-3	10µM*	4%	5%	2%	-26%
O=C(Nc1ccc(N2CCCCCC2)cc1)c1ccc[nH]1	-1	1.4µM*	-2%	27%	?	-35%
CCc1cc(C(=O)Cc2ccc(F)cc2)c(O)cc1O	-1	-21%	0%[46.1 µM]	?	-1%	-28%
CCCn1ncc2c(Nc3ccc(C)c(C)c3)ncnc21	4	8.9µM*	-2%	-11%	-1%	-21%
Cc1ccccc1CSc1ccc(-c2ccc3c(c2)OCO3)nn1	-3	8.9µM*	0%[46.1 µM]	19%	1%	-28%
O=C(CSc1nnc(NC(=O)c2ccccc2)s1)NCC1CCCO1 (stereo not drawn)	1	77%	-2%	0%	2%	-11%
COc1cc(NC(=O)C2CCN(S(=O)(=O)c3ccc4[nH]c(=O)oc4c3)CC2)cc(OC)c1	-4	0%	2%	2%	0%	0.77µM*
O=C1CC(c2ccccc2)Cc2[nH]c(=O)c(C(=O)O)cc21 (stereo not drawn)	nt	12%	nt	nt	nt	nt
Cc1cc(C)c2nc(Cl)c(CN(Cc3ccco3)C(=O)Nc3ccccc3C)cc2c1	0	-91%	-1%	7.1µM*	-2%	i
CCOC(=O)N1CCN(C(=O)CN(C)S(=O)(=O)c2ccc(Cl)cc2)CC1	0	0%	2%	3%	1%	-10%
O=Cc1ccc(OCc2ccc3ccccc3c2)cc1	1	4.5µM*	9%	1%	?	-13%
O=C(NCCc1c[nH]c2ccccc12)c1cnc2n(c1=O)CCS2	-3	2%	-7%[46.1 µM]	-4%	-10%	-29%
COc1cccc(NC(=O)c2ccccc2)c1	-1	8.9µM*	-5%	-9%	?	-3%

Source: PubChem (National Center for Advancing Translational Sciences (NCATS))
